Pf growth 48h – inhibits P. falciparum growth in the first generation, 48 h; P. falciparum luciferase growth in erythrocytes, 48 h; actives 5.9% (n = 310,000); AID 504832; Potency, µM (series often up to 28.7 µM), inactives show top-dose activity change, negative = inhibition, hits mostly inhibitors; further: potency means the concentration at half of the fitted maximal effect; on the % scale 0 is the no-effect control and ±100 the full control effect
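Compounds are pin-transferred into medium, infected erythrocytes (2% hematocrit, 0.1% parasitemia final) are added, and plates sit one parasite generation at 37 C in 5% CO2. Detection reagent is then added and luminescence measured.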
CHX counter – affects cycloheximide protein synthesis inhibition readout, counter-screen; cell reporter, cycloheximide protein synthesis inhibition counterscreen; max response, %; actives 12% (n = 300,000); AID 2314; in the data active means max response mostly above about 13%, no sharp cut-off; inactive means mostly below about 14%; further: read at 38.3 µM for the half of the compounds with a filed dose; 0% is about no effect
Shiga inhibitor – Shiga toxin inhibition. Vero cells, Shiga toxin protein synthesis inhibition reporter. actives 9.2% (n = 290,000). inhibition, % at 38.7 µM; in the data active means inhibition mostly above about 28%, no sharp cut-off; inactive means mostly below about 43%; further: 0% is about no effect
Lassa entry inh – Lassa virus entry inhibition; Lassa virus pseudotype entry inhibition, cell reporter; Potency, µM (highest dose often 37.9 µM), without a hit: top-dose activity change, negative = inhibition, hits mostly inhibitors; actives 1.2% (n = 300,000); AID 540256; calls by dose curve; tested in HEK293 cells; further: potency means the concentration at half of the fitted maximal effect; on the % scale 0 is the no-effect control and ±100 the full control effect; nearly all actives have a fitted effect of over 50% in size
Pf growth 96h – P. falciparum growth inhibition at 96 hours; Potency, µM (series often up to 28.7 µM), inactives show at the top dose activity change, negative = inhibition, most hits filed as inhibitors; P. falciparum luciferase reporter growth, 96 h; actives 6.9% (n = 320,000); further: potency means the concentration at half of the fitted maximal effect; on the % scale 0 is the no-effect control and ±100 the full control effect
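Readout is luminescence from an integrated firefly luciferase in P. falciparum. Red cells, 2% hematocrit and 0.05% parasitemia final, were cultured with compound through two parasite generations (96 hours) at 37 C, 5% CO2.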
MARV entry inh – Marburg virus entry inhibition | Marburg virus pseudotyped entry inhibition, cell reporter | Potency, µM (series often up to 37.8 µM), for the others: at the highest dose activity change, negative = inhibition, usual class: inhibitors | actives 1.8% (n = 300,000); calls by dose curve; tested in HEK293 cells; further: potency means the concentration at half of the fitted maximal effect; on the % scale 0 is the no-effect control and ±100 the full control effect
* hit, by the source's call; u = inconclusive; x = not tested or not shown; [ ] = dose if it differs, or a comment. The list is not random: actives were taken first. Their share in the collection is about 19%. Unless noted, the call rests on the fitted dose curve; in most records, active means well fitted inhibition curve with a large enough effect; inconclusive means small, poorly fitted or top-dose-only effect, or another doubt; inactive means no such curve, though single readings can be large or run the other way.

SMILES	Pf growth 48h	CHX counter	Shiga inhibitor	Lassa entry inh	Pf growth 96h	MARV entry inh
Cc1ccccc1-n1c(-c2ccc(=O)[nH]n2)n[nH]c1=S	-7.7%	1.3	16.2	29.8%[46.1 µM]	23.8%	6.1%[46.1 µM]
O=C(c1ccc(Cl)c(S(=O)(=O)Nc2ccc(F)cc2)c1)N1CCN(c2ccccn2)CC1	6.0%	8.1	-9.2	u	u	14.6µM*
C/C(=N\NC(=O)c1cccc(N/N=C(\C)c2ccncc2)c1)c1ccncc1	u	15.2	4.5	20.0%	8.28µM*	u
CC1CCN(S(=O)(=O)c2ccc(C(=O)N(C)C3CCS(=O)(=O)C3)cc2)CC1 (stereo not given)	2.4%	x	x	2.5%	-7.0%	-7.4%
COc1ccc(NC(=O)CN(C)C(=O)/C=C/c2ccc(S(=O)(=O)N3CCCCCC3)cc2)cc1	11.7µM*	x	x	-2.6%	-7.8%	u
O=C(N/N=C/C=C/c1ccccc1)c1cccs1	55.8%	41.5*	75.0*	x	6.3%	x
Cc1ccc(-n2c(-c3ccc(Cl)cc3)c[n+]3c2CCC3)cc1	0.262µM*	-1.1	0.8	x	0.104µM*	x
COc1ccc(-c2cc(=O)[nH][nH]2)cc1OC	11.7µM*	1.4	1.9	11.4%	x	0.8%
O=C(COc1ccc(Cl)cc1)Nc1ccc2[nH]ncc2c1	52.5%	-2.5	-3.3	6.0%	u	-2.9%
Cc1cc(NC(=O)CCN2C(=O)/C(=C/c3ccccc3Cl)SC2=S)no1	2.9%	-0.6	-10.3	15.2%	37.9%	-3.4%
CC(=O)Nc1ccc(-c2csc(Nc3ccc(Cl)cn3)n2)cc1	10.6%	38.4*	22.8	-23.9%	2.4%	u
CCOC(=O)C1=C(C)N(c2ccccc2)C(=O)C1	-6.4%	-2.3	9.6	23.1%	10.4µM*	-1.1%
CCn1c(=O)c2sccc2n2c(CCCC(=O)NCc3cccnc3)nnc12	25.1%	1.6	1.1	x	13.1µM*	x
NC(=O)N[C@@H](Cc1c[nH]c2ccccc12)C(=O)OCC(=O)N1CCCCC1	11.7µM*	-1.9	-4.2	14.4%	68.2%	-4.5%[46.1 µM]
CCCn1c(SCC(=O)N2CCN(C(C)=O)CC2)nc2sc3c(c2c1=O)CCC3	u	-3.8	-13.6	x	13.1µM*	x
CC1Cc2c([nH]c3ccccc23)C(=O)N1 (stereo not given)	9.5%	4.6	13.0	-11.5%	9.28µM*	5.1%
O=c1[nH][nH]c2nc(C(F)(F)F)cc(C(F)(F)F)c12	36.6%	1.1	-9.9	10.8%	u	29.6%
CC(C(=O)Nc1ccc(S(=O)(=O)N2CCOCC2)cc1)N1C(=O)C2CC=CCC2C1=O (stereo not given)	31.0%	-4.5	-7.9	4.3%[46.1 µM]	-10.7%	21.0%[46.1 µM]
COc1ccc(C(=O)Nc2ccc(F)cc2F)cc1OC	30.7%	12.8	-13.4	8.8%	u	-0.2%
C[C@H]1CC[C@H]2C(=O)N(Cc3ccc(Cl)cc3)C[C@@H](O)CN2[C@H]1c1ccc(Br)cc1	x	x	x	x	x	-7.0%[14.2 µM]
CCCc1nnc(NC(=O)CCC(=O)NC2CCCCC2)s1	-7.2%	-1.5	-6.7	x	43.0%	x
CC1=NN(c2ccccc2)C(=O)C1C(=O)C(=O)Nc1ccc(F)cc1 (stereo not given)	364.9%	30.1*	78.7*	10.0%[46.1 µM]	199.0%	u
C/C(=N\NC(=O)c1cccc(N/N=C(\C)c2ccccc2)c1)c1ccccc1	u	71.8*	144.5*	0.3%	-0.6%	u
O=C1Nc2ccccc2SC1c1ccccc1Cl (stereo not given)	x	x	x	-16.2%[46.1 µM]	x	u
CC(OC(=O)/C=C/c1ccco1)C(=O)NC1CCCCC1C (stereo not given)	-9.1%	x	x	x	-14.1%	x
SMILES	Pf growth 48h	CHX counter	Shiga inhibitor	Lassa entry inh	Pf growth 96h	MARV entry inh
CSC(=Nc1ccccc1)C(C#N)c1nc2ccccc2[nH]1 (stereo not given)	u	-1.6	-2.3	u	u	u
O=C(Nc1ccc(Cl)c(NC(=O)c2cccs2)c1)c1ccco1	14.5%	6.7	-11.5	x	-19.6%	x
Cc1ccccc1NC(=O)C(=O)Nc1ccccc1C	124.7%	22.5*	49.4*	14.0%[46.1 µM]	172.8%	u
CCn1c2ccccc2c2cc([N+](=O)[O-])ccc21	u	-2.8	-4.4	-8.3%	4.5%	6.7%[46.1 µM]
COc1ccc(N(C(=O)c2ccccc2OC)C2C=CS(=O)(=O)C2)c(OC)c1 (stereo not given)	1.5%	-5.6	-8.5	15.6%	11.2%	23.9%
CCc1ccc(NC(=O)c2sc3nc(C)nc(N4CCN(c5ccccn5)CC4)c3c2C)cc1	-7.0%	-1.9	2.4	12.2%[46.1 µM]	3.1%	10µM*
CCN1CCN(c2nc(SC)nc3sc4c(c23)CC(C)(C)OC4)CC1	1.65µM*	-0.8	8.6	-0.1%	28.2%	-22.9%
Nc1nnc(SCc2ccc(F)cc2)s1	21.5%	11.4	16.3	u	u	10.9%
Cc1ccc(-c2nnc(SCC(=O)OC(C)C)n2N)cc1	-14.8%	15.4	31.1	13.5%	44.5%	5.0%
Cn1c(N)c(C(=O)COC(=O)c2ccc(Br)o2)c(=O)n(C)c1=O	27.3%	-2.9	-10.9	14.5%	0.0%	0.0%
C/C(=N/NC(=O)c1ccc(Cn2cccn2)o1)c1cccc(NC(=O)c2ccncc2)c1	-25.4%	18.7*	10.6	x	0.0%	x
C/C(=N/OC(=O)c1c(-c2ccccc2Cl)noc1C)c1cnccn1	18.9%	-2.4	-9.1	u	u	-12.0%[46.1 µM]
COc1ccc(C[C@H]2CN3C(=NC[C@H]3Cc3ccccc3)N2CCNC(=O)c2ccc(C)c(Br)c2)cc1	5.22µM*	-7.0	-12.9	x	1.65µM*	x
Cc1cc2[nH]c(=O)cc(-c3ccccc3)n2n1	17.1%	16.6*	47.2	x	-10.3%	x
N=c1c2c(ncn1CCN1CCOCC1)Oc1ccc3ccccc3c1C2c1ccccc1 (stereo not given)	x	-3.4	-8.3	-0.7%	4.65µM*	u
CCOC(=O)N=S(N)(=O)c1ccccc1 (stereo not given)	2.8%	9.6	-6.5	-1.3%	10.4µM*	2.2%
CCOC(=O)c1ccc(CN2Cc3ccccc3C2=O)cc1	x	9.5	18.1	9.7%	4.4%	u
CCOc1cccc(-c2cc(=O)[nH][nH]2)c1	-25.5%	0.7	13.9	1.9%	47.8%	10.5%
COc1cc(OC)cc(C(=O)NCc2ccc3c(c2)cc(C)n3C)c1	-17.1%	-6.9	16.4	u	9.28µM*	u
CCCC[C@]12Cc3cc(C#N)ccc3[C@H](O1)c1c(c3cc(F)ccc3oc1=O)O2	x	x	x	x	x	28.7%[14.2 µM]
CCOC(=O)C1(Cc2ccccc2)CCCN(Cc2ccncc2)C1 (stereo not given)	9.28µM*	0.9	2.9	x	11.4%	x
COc1cccc(NC(=O)c2ccc(NS(=O)(=O)c3cccs3)cc2)c1	10.3%	x	x	u	0.1%	u
COc1ccc(Nc2nc(N3CCN(S(C)(=O)=O)CC3)nc3ccccc23)c(OC)c1	u	2.0	-7.5	-27.9%[46.1 µM]	-16.4%	-23.3%[46.1 µM]
Cc1ccc(SCCC(=O)N/N=C/c2cccnc2)cc1	4.4%	-1.2	-9.9	x	-19.5%	x
C=CCn1c(N/N=C/c2ccc(O)cc2)nc2ccccc2c1=O	47.2%	35.5*	153.3*	x	3.9%	x
CN(C(=S)Nc1ccc(SC(F)F)cc1)C(c1ccccc1)c1ccccc1	9.28µM*	2.7	-6.4	x	u	x
Cc1cc(NC(=O)c2cc(-c3ccncc3)nc3c(C)cccc23)no1	u	-3.3	-3.9	-25.4%	36.8%	-14.1%
N#CC(C#N)=C(N)Nc1cccc(Cl)c1	-5.3%	1.5	7.1	0.3%	-0.3%	u
